A selection: hits, their analogues and other compounds. The true share with any hit is near 1.9%.
sEH inhibitor – inhibitors of human soluble epoxide hydrolase; P34913; recombinant human sEH enzymatic activity assay; inhibition, % at 2 µM; 91,000 compounds, 0.34% hits; AID 707; in the data active = inhibition above about 80%
Target sequence (P34913 whole entry, looked up): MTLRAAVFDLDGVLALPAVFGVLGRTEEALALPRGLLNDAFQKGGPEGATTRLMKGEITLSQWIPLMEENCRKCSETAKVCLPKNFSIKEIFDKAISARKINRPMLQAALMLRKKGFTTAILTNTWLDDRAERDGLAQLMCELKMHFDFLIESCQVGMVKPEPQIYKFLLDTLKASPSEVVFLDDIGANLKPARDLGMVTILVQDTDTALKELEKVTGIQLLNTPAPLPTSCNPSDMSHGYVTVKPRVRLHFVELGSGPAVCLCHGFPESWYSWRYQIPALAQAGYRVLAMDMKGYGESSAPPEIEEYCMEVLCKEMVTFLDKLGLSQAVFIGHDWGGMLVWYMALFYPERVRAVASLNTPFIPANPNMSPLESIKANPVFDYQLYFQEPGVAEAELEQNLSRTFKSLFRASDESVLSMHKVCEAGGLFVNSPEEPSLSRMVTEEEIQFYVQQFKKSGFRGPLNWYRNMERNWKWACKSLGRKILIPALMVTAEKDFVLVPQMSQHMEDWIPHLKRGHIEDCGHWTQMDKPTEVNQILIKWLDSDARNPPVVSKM
Measles CPE – protection of cells from measles virus | Measles virus-infected cells, CPE protection, absorbance | protection (pct of control), % at 4 µM | 140,000 compounds, 1.5% hits | AID 841; in the data active = protection mostly above about 24%, no sharp cut-off; inactive = mostly below about 26%
SDO1 yeast rescue – compounds rescuing growth of sdo1-depleted yeast, bone marrow failure model; z-score at 10 µM; S. cerevisiae sdo1-depleted JHY4D growth rescue, OD600 30 h; active compounds read high; pdr5 snq2 efflux-pump mutant strain; 140,000 compounds, 0.21% hits; AID 817;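 active = z-score above 3 at both the 24 hr and the 30 hr optical density reads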
sEH activator – activators of human soluble epoxide hydrolase. purified human sEH enzymatic activity, activator screen. 91,000 compounds, 0.04% hits. activation, % at 2 µM; in the data active = activation above about 37%
sdo1 rescue conf – SDO1-depleted yeast growth rescue confirmation. OD recovery (no concentration beside the values). 440 compounds, 44% hits. AID 949. shares compounds with SDO1 yeast rescue. S. cerevisiae JHY4D (SDO1-depleted) growth rescue, OD600, 30 h; active compounds read high; efflux-deficient strain, SNQ2 and PDR5 mutated;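 active = yeast growth recovered at 30 hours, either rising with dose fitted slope above 0.001 or with average optical density gain above 0.07, some results past the limit were not filed as active; inactive = growth falling with dose or no effect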
Hits are given with their value; n = inactive; x = not tested or not shown.

SMILES | sEH inhibitor | Measles CPE | SDO1 yeast rescue | sEH activator | sdo1 rescue conf
O=C(CSc1nnc(-c2ccco2)o1)c1ccccc1 | n | n | n | n | n
N#Cc1ccccc1CSc1ccccn1 | n | n | n | n | x
COc1ccc(C2SC[C@@H](C(=O)O)N2C(C)=O)cc1 (some centres not stated) | n | n | n | n | x
Cc1cc2c(c(=O)n1Cc1cccnc1)C(c1ccccc1)C(C#N)=C(N)O2 (configuration not stated) | x | n | 5.8 | x | n
CCOc1cc(NC(=O)c2ccco2)c(OCC)cc1NC(=O)c1cc(OC)c(OC)c(OC)c1 | n | n | n | n | n
Cc1cc(-c2ccccc2)n2nc(C)c(C#N)c2n1 | n | n | 12 | n | n
CC1(C)C(=O)OC(C(=O)c2ccccc2)C(C)(C)C1=O (configuration not stated) | n | n | n | n | x
COc1ccc(N2CC(C(=O)NCCCN3CCOCC3)CC2=O)cc1 (configuration not stated) | n | n | n | n | 0.0836
Cc1cc(NC(=O)c2noc3c2CCc2ccccc2-3)n(-c2ccccc2)n1 | x | n | 9.6 | x | 0.083
COc1cnc(-c2ccccc2)nc1Oc1cccc(C)c1 | n | n | n | n | x
CC(=O)c1c(Nc2ccc3c(c2)OCCO3)oc(C)cc1=O | n | n | n | n | x
Cc1ccc(N(Cc2ccc(C(=O)NCCSc3ccccn3)cc2)S(C)(=O)=O)cc1C | x | n | 7.2 | x | 0.1
Cc1ccc(Cn2ccc(NC(=O)c3noc4c3CCCC4)n2)cc1 | x | n | n | x | x
COc1cccc(-n2c(COc3ccc(C)cc3)nnc2SCC(=O)O)c1 | n | n | n | n | x
CN(C)c1ccc(/C=[N+](\[O-])C2N(c3ccccc3)C(=S)SC2(C)C)cc1 (configuration not stated) | x | n | 7.9 | x | n
Cc1nn(C)c(C)c1S(=O)(=O)N1CCCC(C(=O)NC2CCCCCC2)C1 (configuration not stated) | x | n | n | x | 0.083
CN(C)CCNC(=O)c1coc(=O)c(Br)c1 | x | n | 13 | x | n
Cc1nc(Nc2ccc(S(N)(=O)=O)cc2)oc1C | n | n | 6.5 | n | n
Cc1ccc(C(=O)COC(=O)c2ccc(Br)o2)cc1C | x | n | 3.71 | x | 0.0812
Cc1ccc(C(=O)COC(=O)CCC(=O)NC2CCCCC2)cc1C | n | n | 8.25 | n | n
O=C(CCCn1c(=O)[nH]c2cc(Cl)ccc2c1=O)NCCC1=CCCCC1 | n | n | 6.74 | n | 0.0914
CCc1c(C)nc2ncnn2c1N1CCC(C(=O)Nc2ccccc2)CC1 | n | n | n | n | x
CCN1CCN(CC(=O)Nc2ccc(C)cc2C)C(=O)C1=O | n | n | n | n | x
O=C(CC(NC(=O)c1ccccc1Cl)c1ccccc1)NCCc1ccc(Cl)cc1 (configuration not stated) | x | 41 | n | x | x
Cc1nn(C)c2ncc(C(=O)c3cc(F)ccc3O)cc12 | n | n | n | n | x
SMILES | sEH inhibitor | Measles CPE | SDO1 yeast rescue | sEH activator | sdo1 rescue conf
CC(C)c1ccc(CNc2cc(N3CCCC3)ccc2[N+](=O)[O-])cc1 | n | n | n | n | x
COC(=O)CN(c1ccc(OC)cc1)S(=O)(=O)c1c(C)noc1C | n | n | n | n | x
O=C(COC(=O)C1(c2ccc(Cl)cc2)CCCC1)NC1CCS(=O)(=O)C1 (configuration not stated) | n | n | n | n | x
O=C(CCCOc1ccccc1)N1CCN(c2ccccc2)CC1 | n | n | 8.8 | n | 0.099
CC1Cc2ccccc2N1C(=O)CSc1nnc2c(n1)[nH]c1ccc(F)cc12 (configuration not stated) | n | n | n | n | x
CCCCOP(=O)(OCCCC)C(Nc1ccccc1)c1ccc2c(c1)OCO2 (configuration not stated) | x | n | n | x | x
COc1ccccc1-c1cc(C(=O)NCCN2CCOCC2)no1 | n | n | n | n | n
CCCCOc1ccc(C(=O)N/N=C/c2ccc(OCCN3CCCCC3)c(OC)c2)cc1 | x | n | 9 | x | 0.11
CC(C)c1ccc(-c2c(C#N)c(N)nc(SCC(=O)N3CCCCCC3)c2C#N)cc1 | n | n | n | n | x
O=C(NCc1ccco1)c1cccc2ccccc12 | n | n | n | n | x
C=CCc1cc(/C=N/NC(=O)CSc2nnc(CCCc3ccc(OC)cc3)o2)cc(OC)c1O | n | n | n | n | 0.087
CCOC(=O)C1=C(NC(=S)NC(=O)c2ccccc2)c2ccccc2CC1(C)CC (configuration not stated) | x | n | n | x | x
Cc1sc2nc(C3CC3)nc(SCC(=O)N3c4ccccc4CC3C)c2c1C (configuration not stated) | n | 64 | n | n | x
O=S(=O)(c1ccc(F)cc1)N1CN(Cc2ccco2)c2nc3ccccc3nc21 | n | n | n | n | x
CCOC(=O)c1cccc(NC(=O)CSc2nnc(COc3ccccc3C)o2)c1 | n | n | n | n | n
CC(C)C1(C(C)C)OC(=O)c2ccccc21 | x | n | 3 | x | n
O=C(Nc1ccc(S(=O)(=O)N2CCCCCC2)cc1)c1ccco1 | n | n | n | n | n
O=C1C(Cl)=C(N2CCOCC2)C(=O)N1c1cccc(Cl)c1 | x | n | n | x | x
Cc1ccc2cc(C#N)c(SCC(=O)Nc3ccc4sc(C)nc4c3)nc2c1 | n | n | n | n | 0.1
CCC(CC)c1nnc(NC(=O)c2cc(-c3ccccc3)nc3ccccc23)s1 | x | n | n | x | x
COc1ccc(Cc2nc(C(=O)Nc3ccccc3)cs2)cc1 | n | 66.5 | n | n | x
O=C(Nc1ccccc1)C1CC(=O)N(C2CCCCC2)C1 (configuration not stated) | n | n | 4.1 | n | n
Cc1csc(NC(=O)CN(C)S(=O)(=O)c2cccc3cccnc23)n1 | n | n | n | n | x
CCCc1nnc(NC(=O)C(CC)OC(=O)c2cc(C)nc3ccccc23)s1 (configuration not stated) | n | n | 12 | n | n
O=C(CCCn1c(=O)[nH]c2cc(Cl)ccc2c1=O)NCCCN1CCCC1 | n | n | n | n | x
SMILES | sEH inhibitor | Measles CPE | SDO1 yeast rescue | sEH activator | sdo1 rescue conf
O=C(NCc1ccccn1)c1cc(-c2ccccc2)nc2ccccc12 | x | n | n | x | x
FC(F)(F)c1cc(-c2ccc3c(c2)OCO3)nc(NCc2ccco2)n1 | n | 66 | n | n | x
Cc1ccc(N/N=C(\C#N)C(=N)N2CCOCC2)cc1 | x | n | n | x | x
CCC(=O)c1ccc(OCc2ccccc2)c(OC)c1 | x | n | n | x | x
CC(NC(=O)Cn1nc(C(=O)O)c2ccccc2c1=O)c1ccccc1 (configuration not stated) | n | n | n | n | x
CCOC(=O)c1nnn(-c2nonc2N)c1CN1CCc2ccccc2C1 | n | n | 11 | n | 0.11
COc1cccc(CNC(=O)C2CCCN(S(=O)(=O)c3cccc4nonc34)C2)c1 (configuration not stated) | n | n | n | n | 0.0864
COc1ccc(CCNC(=O)c2cc(-c3ccc(Cl)c(Cl)c3)oc2C)cc1 | x | n | n | x | x
O=C(c1cc([N+](=O)[O-])ccc1N1CCCCC1)N1CCCCC1 | n | n | n | n | x
O=C(NC1CCCC1)C(c1ccsc1)N(Cc1ccccc1)C(=O)Cc1cccs1 (configuration not stated) | n | 63 | n | n | x
COc1ccc(CSc2cccc3cccnc23)cc1[N+](=O)[O-] | x | n | n | x | x
Cc1sc2nc(C3CC3)nc(SCC(=O)NCc3ccco3)c2c1C | n | n | n | n | x
COc1cc(NC(=O)CSc2nnc(C)s2)cc(OC)c1OC | n | n | n | n | x
COc1ccc(NC(=O)COC(=O)/C=C/C(=O)OCC(=O)Nc2ccc(OC)c(Cl)c2)cc1Cl | x | n | n | x | n

Bioassay records deposited in PubChem BioAssay by several laboratories.
